High-throughput results from PubChem.
Abs 340nm: absorbance at 340 nm; compound absorbance at 340 nm, fold over control; 65,000 tested, under 10 active; fold change at 10 µM;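 active = at 10 µM dose, initial 340 nm absorbance at least 2 fold that of control wells; inactive = change under 2 fold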;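 also: initial absorbance extrapolated from kinetic A340 decline of NADH oxidation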
NADH enzymes: blocks coupling enzymes of NAD/NADH assays. coupled PK/LDH NADH assays, four targets. IC50, µM (series often up to 10 µM). 65,000 compounds, 0.02% hits. AID 774;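 active = single-dose screening hits from any of four coupled enzyme assays that gave an IC50 when retested across doses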;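 also: the DPM-DC format reads NADH fluorescence rather than 340 nm absorbance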
Autofluor 339: intrinsic fluorescence of library compounds, ex339/em460 – biochemical, MLSMR library, data from DPM-DC assay, artefact control, profiling panel; AID 709; fluorescence fold increase at 10 µM; 65,000 compounds, 5.5% hits; compound autofluorescence, ex339/em460 nm, NADH buffer; active compounds read high; 1 = no-compound wells, NADH background;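 active = at 10 µM, mean starting fluorescence two-fold or more over control wells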;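 also: signal is the first read of a kinetic run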
MK inhibit: inhibitors of Streptococcus pneumoniae mevalonate kinase. purified MK, PK/LDH-coupled NADH absorbance 340 nm. inhibition, % at 10 µM. 65,000 compounds, 0.48% hits. AID 555;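 active = ranked among the strongest by inhibition in the single 10 µM screen, a fixed top-ranked set picked for dose follow-up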
PMK inhibit: inhibitors of Streptococcus pneumoniae phosphomevalonate kinase | purified PMK, PK/LDH-coupled NADH absorbance 340 nm | inhibition, % at 10 µM | AID 539 | 65,000 compounds, 0.49% hits;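 active = top-ranked compounds by inhibition in the single 10 µM screen, taking a fixed number of the strongest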
Spn DPM-DC inh: inhibitors of Streptococcus pneumoniae diphosphomevalonate decarboxylase | purified DPM-DC, PK/LDH coupled NADH fluorescence | calls only at 10 µM | 65,000 compounds, 0.49% hits;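 active = the 320 compounds with the highest percent inhibition in the single-dose primary screen, excluding strongly autofluorescent ones, cut at about 32% in these data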;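 also: kinetic rate of NADH fluorescence loss reporting ADP formed by the decarboxylase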
Of the large screens only hits and unclear results are named; the others gave an inactive call. Hits are enriched below; roughly 6.8% of the tested compounds scored in any of these assays.

CCOc1ccc(OCC(=O)N2CCOCC2)cc1	none
CCN(Cc1cc2ccccc2[nH]c1=O)C(=O)C1CCCCC1	none
C=CCn1cnc2c(c1=O)c1nc3ccccc3nc1n2/N=C/c1cc(OC)c(OC)c(OC)c1	none
COC(=O)c1c(C(=O)OC)c2cc(C)ccn2c1Cl	Autofluor 339 3.4 (not shown: Spn DPM-DC inh)
N/C(CCN1CCOCC1)=N/O	MK inhibit 52.0
COc1ccc(-c2c(N)nnc3c2[nH]c2ccccc23)cc1OC	Autofluor 339 4.6 (not shown: Spn DPM-DC inh)
COc1ccc(N=C(C)C2=C(O)COC2=O)cc1	none
COC(=O)c1ccc(COc2ccc3c(C)c(C)c(=O)oc3c2)o1	Autofluor 339 2.2 (not shown: Spn DPM-DC inh)
O=C1CCC(C(=O)N(c2ccccc2)C2(C(=O)NC3CCCCC3)CCCCC2)N1 (centres undefined)	none
COc1ccc(S(=O)(=O)c2c(N)n(Cc3ccco3)c3nc4ccccc4nc23)cc1	Autofluor 339 3.82 (not shown: Spn DPM-DC inh)
COC(=O)c1cc(NCc2c(F)cccc2Cl)ccc1N1CCOCC1	Autofluor 339 2.62, Spn DPM-DC inh active
CCn1c2ccccc2c2nc3cc(OC)c(OC)cc3nc21	Autofluor 339 2.7, Spn DPM-DC inh active (no result: MK inhibit)
COc1ccc(C(=O)N2CCN(S(=O)(=O)N3CCOCC3)CC2)cc1OC	none
Cc1cc(NCCN2CCOCC2)n2nc(C)c(-c3ccccc3)c2n1	none
O=C(c1ccco1)N1CCN(Cc2ccccc2C(F)(F)F)CC1	MK inhibit 48
O=C(c1ccco1)N1CCN(Cc2cccc(F)c2)CC1	none
CC(=O)Nc1nonc1-c1nc2ccccc2n1CCC(C)C	none
COc1ccc(NC(=O)c2ccco2)cc1NC(=O)c1cc2ccccc2o1	none
COc1ccc(CCNc2oc(-c3ccc(C)cc3)nc2C#N)cc1OC	Autofluor 339 2.1 (not shown: Spn DPM-DC inh)
O=C(NC1(C(F)(F)F)NC(=O)N(C2CCCCC2)C1=O)c1cccs1 (centres undefined)	none
CCOC(=O)CCSc1nc(C)c2ccccc2n1	none
CCOC(=O)c1oc2cc(OCC(N)=O)ccc2c(=O)c1-c1ccc(OC)c(OC)c1	none
CC(C)CCn1c(SCC(N)=O)nc2c1c(=O)n(C)c(=O)n2C	none
COC(=O)c1[nH]c2ccc(Cl)cc2c1NC(=O)CCN1CCOCC1	Autofluor 339 2.1, Spn DPM-DC inh active
CCOC(=O)c1sc(NC(=O)CCn2nnc3ccccc32)c(C(=O)OCC)c1C	none
CCOC(=O)c1nc2sc(C)c(C)c2c(=O)[nH]1	Autofluor 339 3.7 (not shown: Spn DPM-DC inh)
COc1ccc2c(c1)cc1n2CCN=C1N	Autofluor 339 2.82
N#Cc1c(-c2ccccc2)cc(-c2ccco2)c(C#N)c1N	Autofluor 339 2.26 (not shown: Spn DPM-DC inh)
N#Cc1nc(-c2cccc3ccccc23)oc1N1CCCCC1	Autofluor 339 3.7 (not shown: Spn DPM-DC inh)
COC(=O)c1sc2ccccc2c1C(=O)OC	none
Cc1ccc(-c2nc3cc(NC(=O)C(C)C)ccc3o2)cc1	Autofluor 339 2.5 (not shown: Spn DPM-DC inh)
O=C(O)CC(c1ccc(Cl)cc1)n1cccc1 (centres undefined)	none
Nc1ccc2nc3n(c(=O)c2c1)CCC3	Autofluor 339 2.1 (not shown: Spn DPM-DC inh)
N#Cc1nc(-c2ccccc2Cl)oc1N1CCCCC1	none
Cc1cc(C)c(NC(=O)CSc2nnc(-c3ccncc3)n2Cc2ccco2)c(Cl)c1	none
Cc1c2c(nc3c(C(=O)NC4CCCCC4C)cnn13)CCCC2 (centres undefined)	Autofluor 339 4.4, PMK inhibit 29 (not shown: Spn DPM-DC inh)
COc1ccc(-c2cc(C(N)=O)nc(N3CCCCCC3)n2)cc1	Autofluor 339 3.45 (not shown: Spn DPM-DC inh)
COC(=O)c1[nH]c2ccc(Cl)cc2c1NC(=O)CN1CCc2cc(OC)c(OC)cc2C1	none
CCC(c1nnc(SCC(=O)NCCc2ccc(Cl)cc2Cl)o1)N(C)C (centres undefined)	none
CC(C)N1CC=C2C(C#N)=C(N)C(C#N)(C#N)C(c3ccccc3)C2C1 (centres undefined)	none
C=CCOC(=O)COc1ccc2c(C)c(CC)c(=O)oc2c1	Autofluor 339 3.9 (not shown: Spn DPM-DC inh)
COCC(=O)Nc1nc2n(n1)C(c1ccc(Cl)cc1)CC(c1ccc(OC)cc1)N2 (centres undefined)	Autofluor 339 2.5
NC(=O)C1CCN(c2nc(-c3ccccc3)nc3c2oc2ccccc23)CC1	Autofluor 339 2.1
CC(=O)C(C)Oc1cc(C)cc2oc(=O)c(C)c(C)c12 (centres undefined)	Autofluor 339 3.6 (not shown: Spn DPM-DC inh)
N#Cc1nc(-c2ccco2)oc1N1CCC(C(N)=O)CC1	Autofluor 339 3.93 (not shown: Spn DPM-DC inh)
COC(=O)c1c(C)cc(C)n2c1nc1ccccc12	Autofluor 339 3.5 (not shown: Spn DPM-DC inh)
C=CCOC(=O)COc1ccc2c(C)c(C)c(=O)oc2c1C	Autofluor 339 2.4 (not shown: Spn DPM-DC inh)
O=c1cc(-c2ccc3c(c2)OCO3)oc2ccccc12	Autofluor 339 3.65 (not shown: Spn DPM-DC inh)
O=C(CN(C(=O)CNS(=O)(=O)c1ccccc1)c1ccc2c(c1)OCCO2)NCc1ccco1	none
COc1ccc2[nH]c(=O)c(CN(C)C(=O)C3CCCCC3)cc2c1	Autofluor 339 3.46 (not shown: Spn DPM-DC inh)
CCNc1nc(NC(C)C)nc(Oc2ccc(OCCOc3ccc(C)cc3)nn2)n1	none
Cc1c(OCC(=O)OC(C)C)ccc2c3c(c(=O)oc12)CCC3	none
N#Cc1nc(Cc2cccc3ccccc23)oc1N1CCCCC1	none
Cc1cccn2c(=O)c(C=NCc3ccco3)c(Nc3ccc(Cl)cc3)nc12	none
CCn1c(=O)c2cc(C(=O)N3CCCC3)sc2c2ccccc21	Autofluor 339 2.1 (not shown: Spn DPM-DC inh)
CCCn1c(Nc2nc3ccccc3n2C)nc2ccccc21	Autofluor 339 2.1
O=c1c2c3nc4ccccc4nc3n(/N=C/c3ccco3)c2ncn1CCC1=CCCCC1	none
CCn1c(SCC(=O)O)nnc1C1CCCCC1	none
CC(=O)c1coc2ccc(OCC(=O)O)cc12	none
COc1ccc(C2N(c3cc(Cl)ccc3OC)C(=O)C3CCCN32)cc1OC (centres undefined)	none
Cc1ccc(-c2noc(CCC(=O)NCCN3CCc4ccccc4C3)n2)cc1	PMK inhibit 25.0
COc1ccc(CN2CCN(C(=O)c3cc(OC)c(OC)c(OC)c3)CC2)cc1OC	MK inhibit 62
CCN1CCN(C(c2ccc(F)cc2)c2nnnn2Cc2cccs2)CC1 (centres undefined)	PMK inhibit 27
COc1ccc(NC(=O)c2ccccc2NC(=O)C2CCCO2)cc1 (centres undefined)	none
CC1CN(C2CCN(C(=O)c3ccccc3)CC2)CC(C)O1 (centres undefined)	none
CC(C)CC(=O)CN1C(=O)C2(OCCO2)c2ccccc21	none
COc1cccc(C2CC(c3cccc(C)c3)n3ncnc3N2)c1 (centres undefined)	none
